KB-V1 cytotox: qHTS assay for MDR1-selective chemotherapeutics: Primary screen using the drug-selected MDR subline cells KB-V1. AID 1347076, 2019. 400,000 tested, 3.4% active. Potency, µM (highest dose often 46.1 µM), hits mostly cytotoxic. KB-V1 MDR cells viability, CellTiter-Glo, 72 h; also: % is scaled to controls: 0 for no effect and ±100 for the full control effect; nearly all actives have a fitted effect of over 60% in size
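Cytotoxicity toward P-gp-expressing KB-V1 cells was determined as loss of CellTiter-Glo luminescence after 72 h at 37 degrees C. Compounds were tested in quantitative HTS format across a concentration range, with curves fitted to normalized data.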
HT1080NT lethal: qHTS for induction of synthetic lethality in tumor cells producing 2HG: qHTS for the HT-1080-NT fibrosarcoma cell line | HT-1080-NT fibrosarcoma viability, CellTiter-Glo ATP luminescence, 48 h | 360,000 tested, 1.6% active | Potency, µM (doses to about 46.1 µM), without a hit: at the top dose activity, negative = less viability, most hits filed as cytotoxic;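 also: NT is the 2HG producing partner of a matched IDH1 knockdown line; 0% = DMSO-treated cells and -100% = media-only wells without cells; nearly all actives have a fitted effect of over 55% in size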
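Compounds were tested in concentration-response format on HT-1080-NT cells for 48 hours at 37 degrees C. Cell viability came from CellTiter-Glo luminescence; curves were classified by r2, response magnitude and activity.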
MCF10A rerep: A quantitative high throughput screen for small molecules that induce DNA re-replication in MCF 10a normal breast cells; MCF 10A DNA re-replication, Hoechst nuclear intensity, 48 h; Potency, µM (series often up to 46.1 µM), for inactives: at the top dose activity, positive = re-replication, actives largely listed as activators; 350,000 tested, 2.9% active; also: % of control where 0% means no effect; nearly all actives have a fitted effect of over 50% in size
HT1080 IDH1KD tx: qHTS for induction of synthetic lethality in tumor cells producing 2HG: qHTS for the HT-1080-IDH1KD cell line. HT-1080 IDH1 knockdown viability, ATP luminescence, 48 h. Potency, µM (series often up to 46.1 µM), without a hit: at the highest dose activity, negative = toxicity, hits mostly cytotoxic. 360,000 tested, 2% active. AID 686971, 2013;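 also: 0% = DMSO wells and -100% = cell-free medium wells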
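Assay cells: HT-1080 with IDH1 knockdown, 750 per well, RPMI/5% FBS. Exposure: 48 h at 37 °C following 2 h pre-incubation. Read: CellTiter-Glo luminescence; fitted concentration-response, curve class assigned.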
KB-3-1 cytotox: qHTS assay for MDR1-selective chemotherapeutics: Primary screen using the parental adenocarcinoma cell KB-3-1; Potency, µM (doses to about 46.1 µM), most hits filed as cytotoxic; 400,000 tested, 1.4% active; KB-3-1 viability, CellTiter-Glo ATP luminescence, 72 h; also: % is scaled to controls: 0 for no effect and ±100 for the full control effect; nearly all actives have a fitted effect of over 60% in size
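KB-3-1 parental drug-naive adenocarcinoma cells in DMEM/10% FBS, incubated 72 h at 37 C with pin-transferred compounds across a concentration series. Viability by CellTiter-Glo luminescence; concentration-response curves fitted after normalization.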
SW480 rereplic: A quantitative high throughput screen for small molecules that induce DNA re-replication in SW480 colon adenocarcinoma cells. 340,000 tested, 1.8% active. AID 624297, 2012. Potency, µM (highest dose often 46.1 µM), for the others: top-dose re-replication activation, hits mostly activators. SW480 DNA re-replication, Hoechst DNA content imaging, 48 h; also: % of control where 0% means no effect; nearly all actives have a fitted effect of over 55% in size
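First, 250 cells per well were seeded. Next, compound or vehicle (23 nL) was pinned in, plates sat 48 hr at 37 C. Finally Hoechst was added for 40 min before fluorescence scanning.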
* hit, by the source's call; i = inactive; u = inconclusive; x = not tested or not shown; ! = not active in a repeat; [ ] = another dose, or the depositor's remark. Sampled rows, rich in hits. Any-hit rate of the full collection: about 8%. Calls follow the shape of the dose curve; as a rule, active = well fitted curve in the direction sought with a large enough effect; inconclusive = small, poorly fitted or top-dose-only effect, or another doubt; inactive = no such curve, though single readings can be large; an effect the other way counts as inactive or inconclusive. Potency is read from the fitted curve at half-maximal effect.

SMILES	KB-V1 cytotox	HT1080NT lethal	MCF10A rerep	HT1080 IDH1KD tx	KB-3-1 cytotox	SW480 rereplic
COc1cccc(CN(C)CC(=O)Nc2cc3oc4ccccc4c3cc2OC)c1	u	9.7%	2.0%	1.7%	u	6.6%
O=C(Cn1ncc2c(=O)oc3ccccc3c21)NCc1ccc(Cl)cc1	i	x	x	x	i	x
COC(=O)[C@@]12C[C@@H](CC(=O)NCc3ccc(C)o3)C(=O)N(CCc3ccc(OC)c(OC)c3)C1=CCC(C)(C)C2	18.4µM*	-22.4%	x	-16.5%	u	x
CC1(C)C[C@H](O)[C@]2(CO)CC[C@]3(C)C(=CCC4[C@@]5(C)CC[C@H](O)C(C)(C)C5CC[C@]43C)[C@@H]2C1 (stereo not given in full)	i	4.5%	u	0.9%	i	-15.3%
Cc1cc(C(=O)N/N=C/c2ccc3ccccc3c2)n[nH]1	i	-13.9%	3.0%	-16.9%	i	8.5%
Cc1ccc(-c2nc(CS(=O)(=O)CC(=O)NCc3ccc(Cl)cc3)c(C)o2)cc1	i	x	x	x	u	x
CCSc1nnc(NC(=O)[C@@H](NC(=O)c2cccc(C)c2)C(C)C)s1	8.2µM*	-4.2%	u	7.6%	i	12.6%
CCOC(=O)c1ccccc1NC(=O)COC(=O)C(CC(C)C)NC(N)=O (stereo not given)	i	1.8%	0.92µM*	0.5%	i	0.6%
O=C(/C=C/c1ccco1)N1CCN(c2ccccc2)CC1	i	6.8%	1.9%	-5.0%	i	0.3%
COc1ccc(C(=O)N2CCN(c3cccc(Cl)c3)CC2)cc1	20.6µM*	-8.1%	-1.1%	10.9%	i	-0.8%
CCOC(=O)c1c(C)[nH]c(C(=O)N/N=C/c2ccc(Br)cc2)c1C	i	0.146µM*	u	0.092µM*	u	0.731µM*
CCC(=O)N1CCC1(C)C(=O)Nc1cccc(OC)c1 (stereo not given)	i	17.3%	x	3.2%	i	x
CC1=CNC(=O)CC(C)(C)C1	i	23.5%	x	29.2%	i	x
CNc1nc(Nc2ccc(C)cc2C)c2sccc2n1	14.6µM*	u	x	u	18.4µM*	x
O=C(OCc1cn(Cc2ccccc2)nn1)c1ccccc1	i	-0.2%	2.0%	-1.0%	i	-4.9%
CCN(CC)CC(=O)Nc1ccc2c(c1)Nc1ccccc1CC2	u	11.2µM*	0.8%	u	u	1.5%[9.22 µM]
COc1cc(C=CC(=O)c2ccccc2)cc(OC)c1OC	23.1µM*	10.3µM*	x	8.2µM*	u	x
CNc1nc(NCc2ccc(C)cc2C)c2sccc2n1	u	u	x	u	i	x
OCCN1CCN(c2ncnc3c2c(-c2ccccc2)cn3-c2ccc(F)cc2)CC1	i	u	0.7%	18.4µM*	i	-5.3%
O=[N+]([O-])c1cc(-c2nc(-c3ccccc3)no2)ccc1NC1CCCC1	i	x	x	x	i	x
CCN(CC)c1ccc(/C=N/N(c2ccccc2)c2ccccc2)c(O)c1	16.4µM*	-3.4%	u	-12.0%	i	u
O=C(OCCC12CC3CC(CC(C3)C1)C2)c1ccc(NCc2cc(O)ccc2O)cc1	u	6.51µM*	u	7.31µM*	14.6µM*	u
Cc1cc2ccccc2n1CCNC(=O)c1ccc(S(=O)(=O)N2CCOCC2)cc1	i	-19.6%	3.66µM*	u	i	16.4µM*
C=CCN(C(=O)c1cccc(S(=O)(=O)N2CCN(C)CC2)c1)c1nc(-c2ccccc2)cs1	i	23.1µM*	u	u	u	5.1%
Cc1ccc(-c2noc(CSc3nnc(Cc4ccccc4)n3-c3ccc(Cl)cc3)n2)cc1	18.4µM*	u	u	u	u	u
SMILES	KB-V1 cytotox	HT1080NT lethal	MCF10A rerep	HT1080 IDH1KD tx	KB-3-1 cytotox	SW480 rereplic
Cc1cc(NC(=O)/C=C/c2ccccc2Cl)n(-c2nc3ccccc3[nH]2)n1	u	u	16.4µM*	-26.0%	u	u
COCCNC(=O)CCc1c(C)nc2c(c(C)nn2-c2ccc(C)cc2)c1C	i	2.9%	4.5%	-6.2%	i	u
CC(=O)Nc1cccc(-c2ccnc3c2CC(C)(C(=O)Nc2cccc(C(C)=O)c2)O3)c1 (stereo not given)	i	-9.6%	x	14.6µM*	u	x
COc1cc(/C=C(\C#N)c2nc3ccccc3[nH]2)ccc1OCc1ccccc1F	i	x	x	x	i	x
COc1ccc(C)cc1NC(=O)c1ccc(S(=O)(=O)N2CCOCC2)cc1	16.4µM*	-6.3%	-0.8%	-1.1%	i	-4.4%
CCOC(=O)c1ccc2ncc3c(-c4ccccc4)nn(-c4ccc(F)c(Cl)c4)c3c2c1	i	x	x	x	i	x
Fc1ccc(-n2cc(-c3ccccc3)c3c(NN4CCOCC4)ncnc32)cc1	7.31µM*	10.9%	u	5.0%	u	-6.0%
O=C(CCc1nc2ccccc2s1)OCc1ccccc1F	i	-4.9%	-0.2%	-2.2%	i	-1.8%
COc1ccc(Cl)cc1NC(=O)Cn1nnc2sc(-c3ccccc3)cc2c1=O	i	x	x	x	i	x
C=C1C=C(C)n2ncc(C(=O)NCCCCCC)c2N1	i	x	x	x	u	x
Cc1ccc(-c2cn(-c3ccccc3)c3[n+]2CCCS3)cc1	i	u	4.2%	u	1.84µM*!	-3.7%
CCOC(=O)c1cc(S(=O)(=O)Nc2ccc(Br)c(C)c2)[nH]n1	i	x	x	x	i	x
CC12CCC(=O)C=C1CCC1C2CCC2(C)C1CC1C3C(=O)N(Cc4ccccc4)C(=O)C3CC(=O)C12 (stereo not given)	i	4.4%	u	11.6%	i	u
O=S1(=O)CC(N2CCCC2)CN1Cc1cn(Cc2cccc(C(F)(F)F)c2)nn1 (stereo not given)	i	14.6%	x	0.3%	i	x
CC(C)N(C(=O)CSc1nnnn1C1CCCC1)C(C)C	13µM*	4.8%	-1.3%	3.3%	i	-0.6%
COc1ccc(Cl)cc1NC(=O)c1cc2ccc3ccc(C)[nH]c3c2n1	u	x	x	x	i	x
